1 molecule from PubChem BioAssay AID1053119 (Broad Institute, 2014) can be followed below.

Measured potencies and affinities stand elsewhere. Results filed as inconclusive are left out. Calls of active or inactive are those of the source.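 The calls were made as follows: active = signal loss from cell killing with fitted potency at or below twice the top valid dose; inconclusive = flat drop of 30 to 70%, or unreliable curve fit; inactive = opposite direction, flat within 30%, or weaker potency.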

A short description of this experiment: viability loss in A549 lung cancer cells – cell-based, cherry-picks, 26 µM top dose, cytotoxicity control, dose response (AID 1053119).

Turning to `C=C1C(=O)O[C@@H]2C[C@@H](C)[C@@H]3C=CC(=O)[C@@]3(C)[C@@H](O)[C@H]12`, the molecule was classed as inactive.
